This note sets out measurements from PubChem BioAssay AID489039 (National Center for Advancing Translational Sciences (NCATS), 2010).

Records with an inconclusive call do not appear. A number with no mark means an inactive call. Active and inactive are the calls of the source. Calls come from the whole dose curve; as a rule, active = well fitted inhibition curve with a large enough effect; inconclusive = small, poorly fitted or top-dose-only effect, or effect the other way; inactive = no such curve, though single readings can be large or run the other way.

This experiment addresses Nuclear receptor ROR-alpha (Homo sapiens) (UniProt P35398). Nature of the experiment: ROR alpha selectivity assay for inhibitors of ROR gamma transcriptional activity. To be noted: Drosophila S2 Gal4-RORalpha UAS-luciferase, 20 h; series mostly up to 92.2 µM; activity change, negative = inhibition: at the top concentration. The text has this:
NIH Molecular Libraries Probe Production Network [MLPCN] NIH Chemical Genomics Center [NCGC] MLPCN Grant: R03 DA026211-01 Assay Provider: Dan Littman, New York University Assay Overview: The retinoic acid-related orphan receptor (ROR) gamma is a transcription factor that has a central role in the differentiation of Th17 cells, a subset of T helper cells that secrete the inflammatory cytokines IL-17A, IL-17F, and IL-22. Th17 cells have been implicated in graft versus host disease, autoimmune disease and asthma. RORgamma is induced in naive T helper cells in the presence of TGF-beta combined with IL-6, IL-21, or IL-23, and thereafter directs the expression of the Th17 lineage cytokines. To identify nonselective inhibitors, a Drosophila Schneider cell line was stably transfected with two vectors: a gene expressing a fusion of the Gal4 DNA binding domain and the transactivation domain of the ROR alpha, under the control of the metallothionine promoter and a Photinus luciferase reporter regulated by the Gal4 binding site enhancer, UAS. […] Small molecule inhibitors that inhibit RORgamma and RORalpha, or components common to both, will be active in both assays and thus scored as nonselective.
Assay Protocol Summary: For screening, 600 cells in 4 uL/well were dispensed into white solid 1536-well plates (Grenier) using a solenoid-based dispenser. Following transfer of 23 nL compound or DMSO vehicle by a pin tool, the plates were incubated 1 hr at ambient temperature, and 1 uL/well copper sulfate (700 uM final concentration) was added. The plates were centrifuged 15 s at 1000 RPM and incubated 20 hr at ambient temperature. After addition of 1.5 uL Photinus luciferase detection reagent, the plates were incubated 10 min at ambient temperature and then read by an ViewLux (Perkin Elmer) to detect luminescence.
`O=S(=O)(c1ccc(NC(=S)N/N=C/c2ccc(Oc3ccccc3)cc2)cc1)N1CCOCC1`: the Potency is 2.57 µM (active).

`COc1cc(O)c(C(CC(=O)NC2CCC(C)CC2)c2ccc3c(c2)OCO3)c(OC)c1` (stereo not given): the “activity change, negative = inhibition” value was -1.92%.

On to `CCOc1ncccc1C(=O)OCC(=O)Nc1ccc(-c2nc3ccc(C)cc3s2)cc1`, for which the Potency is 7.24 µM (active).

As to `COc1ccc(CNC(=O)[C@H](Cc2ccccc2)NC(=O)C2CCN(C(=O)[C@@H]3CCCN3C(=O)OC(C)(C)C)CC2)cc1`, the “activity change, negative = inhibition” value is -11.6%.

For `CC1CCCN(C(=O)CC(c2ccc3c(c2)OCO3)c2cc(C(C)C)ccc2O)C1` (stereo not given), the “activity change, negative = inhibition” value was 17.7%.

Turning to `COCC1CCCCN1C(=O)c1cc(COc2ccc3ncccc3c2)on1` (stereo not given), the Potency was 14.4 µM (active).

`CC1CCCN(C(=O)CC(c2ccc3c(c2)OCO3)c2ccc(O)cc2O)C1` (stereo not given): the “activity change, negative = inhibition” value is 13.4%.

As to `COc1ccc(C(CC(=O)N2CCCC(C)C2)c2ccccc2)cc1` (stereo not given), the “activity change, negative = inhibition” value was -15.6%.

On to `COc1cc(O)c(C(CC(=O)N2CCC[C@@H](C)C2)c2ccc3c(c2)OCO3)c(OC)c1` (stereo not given in full), for which the “activity change, negative = inhibition” value was 4.65%.

In the case of `CC(C)(C)c1ccc(S(=O)(=O)Nc2ccc(C(O)(C(F)(F)F)C(F)(F)F)cc2)cc1`, the Potency was 18.2 µM (active).

`CC1CCCN(C(=O)CC(c2ccccc2)c2ccccc2O)C1` (stereo not given): the “activity change, negative = inhibition” value was 20.8%.

For `C[C@@H]1[C@H](C)CC[C@]2(C(=O)O)CC[C@]3(C)C(=CC[C@@H]4[C@@]5(C)CC[C@H](O)C(C)(C)[C@H]5CC[C@]43C)[C@@H]12`, the Potency is 18.2 µM (active).

In the case of `COc1cc(O)c(C(CC(=O)N2CCCCC2)c2ccc3c(c2)OCO3)c(OC)c1` (stereo not given), the “activity change, negative = inhibition” value is 5.12%.

Consider `COc1cc(O)c(C(CC(=O)N2CCCC(COc3ccc(F)cc3)C2)c2ccc3c(c2)OCO3)c(OC)c1` (stereo not given), for which the “activity change, negative = inhibition” value was 16.6%.

For `O=C(CCCOc1ccccc1)Nc1nc2ccccc2[nH]1`, the Potency was 14.4 µM (active).

As for `COc1cc(OC)c(C(CC(=O)N2CCCC(C)C2)c2ccc3c(c2)OCO3)c(OCc2ccccc2)c1` (stereo not given), the Potency was 20.4 µM (active).

As for `Cc1ccc(OCCCC(=O)Nc2nc3ccccc3[nH]2)cc1`, the Potency is 8.12 µM (active).

`CCn1cc(C(=O)O)c(=O)c2cnc(N3CCN(C(=S)NC(=O)c4ccccc4)CC3)nc21`: the Potency is 22.9 µM (active).

For `O=C(NC(=S)Nc1nc(-c2ccccc2)cs1)c1cccnc1`, the Potency is 32.3 µM (active).

As for `COc1cc(O)c(C(CC(=O)N2CCCCC2C)c2ccc3c(c2)OCO3)c(OC)c1` (stereo not given), the “activity change, negative = inhibition” value was 4.78%.
